Source: PubChem BioAssay
Many of the other results were omitted from the sample, so hits are more common in it than they were.
TDP1 cell CPT: DT40-hTDP1 cell growth loss with CPT | chicken DT40 Tdp1-/-;hTDP1 cells + 20 nM CPT, ATP luminescence, 48 h | Potency, µM (titrated, usually from 46.2 µM), without a hit: at the top dose activity change, negative = growth inhibition, usual class: inhibitors | 420,000 compounds, 12% hits | AID 686979; further: potency means the concentration at half of the fitted maximal effect; nearly all actives have a fitted effect of over 55% in size
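Cell growth measured by CellTiter-Glo luminescence after a minimum 48 h, 37 C compound exposure with 20 nM CPT in Tdp1-knockout DT40 cells stably expressing hTDP1, seeded 400/well; qHTS titration format.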
TDP1 cell noCPT: qHTS for Inhibitors of human tyrosyl-DNA phosphodiesterase 1 (TDP1): qHTS in cells in absence of CPT | DT40 Tdp1-/- hTDP1 cells, no CPT, ATP luminescence, 48 h | Potency, µM (series often up to 46.2 µM), without a hit: at the highest dose activity change, negative = growth inhibition, most hits filed as inhibitors | 420,000 compounds, 15% hits; further: potency means the concentration at half of the fitted maximal effect; nearly all actives have a fitted effect of over 55% in size
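Camptothecin absent (DMSO only). Human TDP1-complemented DT40 knockout cells, 400 cells/well, 37 °C for minimum 48 hr; ATP measured via CellTiter-Glo, 30 min dark incubation, luminescence.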
HT1080NT lethal: kills 2HG-producing HT-1080-NT fibrosarcoma cells; HT-1080-NT fibrosarcoma viability, CellTiter-Glo ATP luminescence, 48 h; Potency, µM (top dose mostly 46.1 µM), inactives show at the top dose activity, negative = less viability, hits mostly cytotoxic; 360,000 compounds, 1.6% hits; AID 686970;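 further: NT is the 2HG producing partner of a matched IDH1 knockdown line; potency means the concentration at half of the fitted maximal effect; 0% = DMSO-treated cells and -100% = media-only wells without cells; nearly all actives have a fitted effect of over 55% in size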
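Fibrosarcoma NT cells, 750 per well in 5% FBS RPMI, were exposed to compound for 48 hours. Viability: CellTiter-Glo luminescence.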
IL-1B inflam inh: inhibitors of inflammasome signaling (IL-1 beta secretion); THP-1 LPS/ATP IL-1B secretion, AlphaLISA, 16 h; hits give low values; activity change, % at 57.5 µM; 360,000 compounds, 4.7% hits; AID 743279; in the data active means activity change below about -50%; inconclusive means mostly about -30% to -49%
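Secreted IL-1B measured by AlphaLISA bead assay after 16 h compound exposure of THP-1 cells; compounds (final up to 57.5 uM) added 1 h before LPS (250 ng/mL) and ATP (1.25 mM) stimulation; lower signal means less secretion.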
12-LOX inh: inhibitors of human 12S-lipoxygenase ALOX12. P18054. purified 12hLO, xylenol orange hydroperoxide absorbance. Potency, µM (doses to about 108 µM), for the others: top-dose activity change, negative = inhibition, hits mostly inhibitors. 580,000 compounds, 1.1% hits. AID 1671190; further: potency means the concentration at half of the fitted maximal effect
Target sequence (P18054 whole entry, looked up): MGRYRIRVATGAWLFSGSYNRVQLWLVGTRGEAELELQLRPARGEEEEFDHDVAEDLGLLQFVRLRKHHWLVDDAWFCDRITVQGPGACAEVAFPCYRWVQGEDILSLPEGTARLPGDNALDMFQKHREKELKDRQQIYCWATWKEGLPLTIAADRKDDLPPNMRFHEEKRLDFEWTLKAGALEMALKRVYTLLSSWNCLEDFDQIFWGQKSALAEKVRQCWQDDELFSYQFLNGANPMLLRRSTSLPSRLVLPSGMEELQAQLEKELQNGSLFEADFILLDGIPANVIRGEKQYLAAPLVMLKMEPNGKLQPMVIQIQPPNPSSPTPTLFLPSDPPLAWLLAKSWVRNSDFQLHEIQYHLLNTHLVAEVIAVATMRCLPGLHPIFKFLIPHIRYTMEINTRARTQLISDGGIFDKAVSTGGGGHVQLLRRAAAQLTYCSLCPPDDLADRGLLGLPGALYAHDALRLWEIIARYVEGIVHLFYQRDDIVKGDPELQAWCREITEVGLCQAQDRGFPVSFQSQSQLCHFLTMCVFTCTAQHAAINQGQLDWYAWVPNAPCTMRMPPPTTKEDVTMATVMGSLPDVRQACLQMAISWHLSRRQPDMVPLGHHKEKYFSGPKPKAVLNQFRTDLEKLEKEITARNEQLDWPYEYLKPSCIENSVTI
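Purified human 12hLO at 150 nM in 25 mM Hepes, 0.01% Triton X-100, pH 7.0, preincubated 15 min at room temperature with compound. Reaction started with 40 uM arachidonic acid, 30 min at room temperature. Hydroperoxide measured by Fe-xylenol orange, 573/405 nm absorbance ratio.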
HT1080 IDH1KD tx: toxicity to HT-1080 IDH1 knockdown cells (counter line); HT-1080 IDH1 knockdown viability, ATP luminescence, 48 h; 360,000 compounds, 2% hits; Potency, µM (series often up to 46.1 µM), inactives show top-dose activity, negative = toxicity, actives largely listed as cytotoxic; AID 686971;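 further: potency means the concentration at half of the fitted maximal effect; 0% = DMSO wells and -100% = cell-free medium wells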
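Assay cells: HT-1080 with IDH1 knockdown, 750 per well, RPMI/5% FBS. Exposure: 48 h at 37 °C following 2 h pre-incubation. Read: CellTiter-Glo luminescence; fitted concentration-response, curve class assigned.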
An asterisk follows results filed as active; ? = inconclusive; / = not tested or not shown; [ ] = remark or other dose. Unless noted, the call rests on the fitted dose curve; in most records, active means well fitted curve in the direction sought with a large enough effect; inconclusive means small, poorly fitted or top-dose-only effect, or another doubt; inactive means no such curve, though single readings can be large; an effect the other way counts as inactive or inconclusive. Unless noted, on the % scale 0 is the no-effect control and ±100 the full control effect.

SMILES	TDP1 cell CPT	TDP1 cell noCPT	HT1080NT lethal	IL-1B inflam inh	12-LOX inh	HT1080 IDH1KD tx
COc1ccc(-n2nc(C(=O)NCC(=O)NCCCN3CC(C)CC(C)C3)c3ccccc3c2=O)cc1OC (configuration not stated)	1.3%	1.0%	7.7%	-28.0	-9.5%	6.4%
C=CCNC(=S)N1CCN(c2ncc(C(F)(F)F)cc2Cl)CC1	?	?	-8.8%	-66.7*	?	-10.6%
CCc1nc2c(OCC(N)=O)cccn2c1N(C)C(=O)c1cccs1	-6.4%	-4.8%	?	42.0	-38.7%	8.2%
Cc1cc(C)c2nc(N3CCC(C(=O)N4CCCC4)CC3)sc2c1	?	?	?	-13.6	0.2%[57.4 µM]	-23.9%
Cc1cc(C)c2nc(N3CCN(C(=O)c4cccs4)CC3)sc2c1	7.6%	?	-15.1%	-70.3*	?	-12.3%
CCCCN(C)C(=O)CSc1c2c(nc3ccc(Cl)cc13)CCCC2	?	?	/	/	0.5%	/
CCc1ccc(OCC(=O)N(Cc2ccc(C(C)C)cc2)C2CCS(=O)(=O)C2)cc1 (configuration not stated)	16.4µM*	?	/	/	0.9%	/
O=C1CN(C(=O)c2cccc(C(F)(F)F)c2)CC(OCc2cccnc2)CN1CC1CCOCC1 (configuration not stated)	/	/	/	/	32.2%	/
COc1cccc(N(C(=O)c2snc(C(N)=O)c2N)C(C(=O)NCc2ccccc2)c2ccc(O)cc2)c1 (configuration not stated)	?	18.4µM*	-17.1%	-53.0*	-4.0%	-3.6%
Nc1ccccc1C(=O)NC(=O)Nc1ccc(Oc2ncc(Br)cn2)c(Cl)c1	0.0052µM*	0.0184µM*	?	28.6	-25.3%	?
CCOc1cccc(=O)c2c(C)n(CC(=O)c3ccccc3)c(C)c12	?	?	-7.1%	-59.4*	4.8%	-4.4%
CS(=O)(=O)Nc1cccc(NC(=O)c2cccc3c(-c4cccnc4)coc23)c1	11.6µM*	16.4µM*	-10.9%	-7.8	/	-15.4%
COc1ccc(NC(=O)NCc2ccco2)c(OC)c1	?	?	19.1%	1.0	-1.2%	24.5%
CCN(CC)C(=O)c1cc2c(=O)n3cccc(C)c3nc2n1C	-17.9%	?	19.6%	-18.9	-10.5%	16.6%
Cc1ccc(C)c(NC(=O)c2ccc3c(=O)n4c(nc3c2)CCC4)c1	-5.7%	?	7.7%	-1.3	-0.6%	3.1%
CC(C)Cc1nc2nccc(-c3ccc4c(c3)OCCCO4)n2n1	/	/	/	/	6.3%	/
Cc1cccc2sc(NC(=O)CCNS(=O)(=O)c3cccc4nonc34)nc12	?	18.4µM*	-14.2%	?	-12.5%	-24.9%
